PubChem BioAssay (NCI)
About 83,000 compounds went through this panel and 20% of them were active in at least one assay; those are over-represented in the sample as a whole.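 Negative percent growth values reflect cell death: -40 means 40% of the cells present at the start died, and -100 means all died.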 Unmarked numbers belong to inactive results. Activity calls are given as the source filed them. How the source made its calls: active means growth percent below 10; inactive means the rest.

How the values were obtained:
Assay in all cases: NCI-60 one-dose screen, 48 h (100 = growth as untreated, 0 = no growth, -100 = all killed)
Conditions in all cases: 10 µM
RPMI-8226 leukemia = test system: RPMI-8226 leukemia
OVCAR-8 ovarian = test system: OVCAR-8 ovarian
OVCAR-5 ovarian = test system: OVCAR-5 ovarian
OVCAR-4 ovarian = test system: OVCAR-4 ovarian
SK-OV-3 ovarian = test system: SK-OV-3 ovarian
IGROV1 ovarian = test system: IGROV1 ovarian
OVCAR-3 ovarian = test system: OVCAR-3 ovarian
HS 578T breast = test system: HS 578T breast
NCI/ADR-RES ovarian = test system: NCI/ADR-RES ovarian
T-47D breast = test system: T-47D breast
BT-549 breast = test system: BT-549 breast
MDA-MB-435 melanoma = test system: MDA-MB-435 melanoma
SW-620 colon = test system: SW-620 colon
MCF7 breast = test system: MCF7 breast
HCT-116 colon = test system: HCT-116 colon
HCC-2998 colon = test system: HCC-2998 colon
KM12 colon = test system: KM12 colon

**Q.** Which growth (RPMI-8226 leukemia) does the source give for `O=C(Nc1cccc(-n2cc(-c3ccncc3)c(-c3cc(O)cc(Cl)c3)n2)c1)Nc1ccc(Cl)c(C(F)(F)F)c1` here?
**A.** Its growth is 13.8%.

**Q.** What about the growth (OVCAR-8 ovarian) of the same molecule?
**A.** The growth was 3.69% (active).

**Q.** And the growth (OVCAR-5 ovarian)?
**A.** Its growth is 59.3%.

**Q.** And the growth (OVCAR-4 ovarian)?
**A.** Its growth is 31.5%.

**Q.** What about the growth (SK-OV-3 ovarian) of the same molecule?
**A.** The growth was 63.1%.

**Q.** And the growth (IGROV1 ovarian)?
**A.** The growth was 30.6%.

**Q.** What about the growth (OVCAR-3 ovarian) of the same molecule?
**A.** The growth was 1.88% (active).

**Q.** And the growth (HS 578T breast)?
**A.** Its growth is 21.7%.

**Q.** And the growth (NCI/ADR-RES ovarian)?
**A.** Its growth is 41.5%.

**Q.** And the growth (T-47D breast)?
**A.** Its growth is 25%.

**Q.** What about the growth (BT-549 breast) of the same molecule?
**A.** The growth was 47.6%.

**Q.** And the growth (MDA-MB-435 melanoma)?
**A.** The growth was 9.57% (active).

**Q.** What about the growth (SW-620 colon) of the same molecule?
**A.** The growth was -33.6% (active).

**Q.** What about the growth (MCF7 breast) of the same molecule?
**A.** The growth was 13.4%.

**Q.** What about the growth (HCT-116 colon) of the same molecule?
**A.** Its growth is 6.95% (active).

**Q.** What about the growth (HCC-2998 colon) of the same molecule?
**A.** The growth was 34.3%.

**Q.** And the growth (KM12 colon)?
**A.** Its growth is 15.1%.

**Q.** Which results are given for `Cc1ccc(S(=O)(=O)Oc2ccc3c4c(c(=O)oc3c2)CCCCC4)cc1`?
**A.** growth (RPMI-8226 leukemia): 24%; growth (OVCAR-8 ovarian): 63.1%; growth (OVCAR-5 ovarian): 93.5%; growth (OVCAR-4 ovarian): 51.3%; growth (SK-OV-3 ovarian): 93.1%; growth (IGROV1 ovarian): 82.1%; growth (OVCAR-3 ovarian): 75.1%; growth (HS 578T breast): 79.7%; growth (NCI/ADR-RES ovarian): 53.2%; growth (T-47D breast): 33.4%; growth (BT-549 breast): 47.3%; growth (MDA-MB-435 melanoma): 57%; growth (SW-620 colon): 30.2%; growth (MCF7 breast): 50.5%; growth (HCT-116 colon): 36.7%; growth (HCC-2998 colon): 51.4%; growth (KM12 colon): 35.3%

**Q.** Which growth (RPMI-8226 leukemia) does the source give for `Oc1[nH]c2ccc(Cl)cc2c1/C=c1/ccc2c(c1)N=C(c1cccs1)N=2` here?
**A.** The growth was 48%.

**Q.** And the growth (OVCAR-8 ovarian)?
**A.** The growth was 52.2%.

**Q.** What about the growth (OVCAR-5 ovarian) of the same molecule?
**A.** The growth was 89.3%.

**Q.** And the growth (OVCAR-4 ovarian)?
**A.** The growth was 52.3%.

**Q.** What about the growth (SK-OV-3 ovarian) of the same molecule?
**A.** The growth was 87.5%.

**Q.** What about the growth (IGROV1 ovarian) of the same molecule?
**A.** Its growth is 61%.

**Q.** And the growth (OVCAR-3 ovarian)?
**A.** The growth was 56.1%.

**Q.** And the growth (HS 578T breast)?
**A.** Its growth is 59.5%.

**Q.** And the growth (NCI/ADR-RES ovarian)?
**A.** The growth was 64.3%.

**Q.** And the growth (T-47D breast)?
**A.** Its growth is 59.4%.

**Q.** And the growth (BT-549 breast)?
**A.** The growth was 57.4%.

**Q.** And the growth (MDA-MB-435 melanoma)?
**A.** The growth was 39%.

**Q.** And the growth (SW-620 colon)?
**A.** Its growth is 85.9%.

**Q.** What about the growth (MCF7 breast) of the same molecule?
**A.** Its growth is 10.1%.

**Q.** What about the growth (HCT-116 colon) of the same molecule?
**A.** Its growth is 52.9%.

**Q.** And the growth (HCC-2998 colon)?
**A.** Its growth is 88.6%.

**Q.** And the growth (KM12 colon)?
**A.** The growth was 58%.

**Q.** For `COc1cc(/C=C2\CCCC3=C2N=C2SC=NN2C3c2cc(OC)c(OC)c(OC)c2)cc(OC)c1OC` (stereo unspecified), which growth (RPMI-8226 leukemia) is on record?
**A.** Its growth is -22.5% (active).

**Q.** What about the growth (OVCAR-8 ovarian) of the same molecule?
**A.** Its growth is 9.84% (active).

**Q.** And the growth (OVCAR-5 ovarian)?
**A.** The growth was 91.9%.

**Q.** What about the growth (OVCAR-4 ovarian) of the same molecule?
**A.** The growth was 47%.

**Q.** What about the growth (SK-OV-3 ovarian) of the same molecule?
**A.** The growth was 57.4%.

**Q.** And the growth (IGROV1 ovarian)?
**A.** The growth was 29%.

**Q.** And the growth (OVCAR-3 ovarian)?
**A.** The growth was 29.3%.

**Q.** What about the growth (HS 578T breast) of the same molecule?
**A.** The growth was 42.8%.

**Q.** What about the growth (NCI/ADR-RES ovarian) of the same molecule?
**A.** The growth was 18.5%.

**Q.** And the growth (T-47D breast)?
**A.** Its growth is 61.4%.

**Q.** And the growth (BT-549 breast)?
**A.** The growth was 37.9%.

**Q.** What about the growth (MDA-MB-435 melanoma) of the same molecule?
**A.** Its growth is -13.2% (active).

**Q.** What about the growth (SW-620 colon) of the same molecule?
**A.** Its growth is 18.5%.

**Q.** What about the growth (MCF7 breast) of the same molecule?
**A.** The growth was 27.4%.

**Q.** And the growth (HCT-116 colon)?
**A.** Its growth is -23.5% (active).

**Q.** What about the growth (HCC-2998 colon) of the same molecule?
**A.** Its growth is 4.77% (active).

**Q.** And the growth (KM12 colon)?
**A.** The growth was -23.5% (active).

**Q.** For `FC(F)(F)c1ccc(-c2cnc(Cl)nc2N2CCC3(CC2)OCCO3)cc1`, which growth (RPMI-8226 leukemia) is on record?
**A.** Its growth is 76.3%.

**Q.** And the growth (OVCAR-8 ovarian)?
**A.** Its growth is 95%.

**Q.** What about the growth (OVCAR-5 ovarian) of the same molecule?
**A.** The growth was 92.9%.

**Q.** What about the growth (OVCAR-4 ovarian) of the same molecule?
**A.** The growth was 89.9%.

**Q.** And the growth (SK-OV-3 ovarian)?
**A.** Its growth is 88.9%.

**Q.** And the growth (IGROV1 ovarian)?
**A.** The growth was 83.6%.

**Q.** What about the growth (OVCAR-3 ovarian) of the same molecule?
**A.** The growth was 96%.

**Q.** What about the growth (HS 578T breast) of the same molecule?
**A.** Its growth is 105%.

**Q.** What about the growth (NCI/ADR-RES ovarian) of the same molecule?
**A.** Its growth is 87.4%.

**Q.** And the growth (T-47D breast)?
**A.** The growth was 88.8%.

**Q.** And the growth (BT-549 breast)?
**A.** Its growth is 97.1%.

**Q.** What about the growth (MDA-MB-435 melanoma) of the same molecule?
**A.** The growth was 101%.

**Q.** What about the growth (SW-620 colon) of the same molecule?
**A.** The growth was 103%.

**Q.** And the growth (MCF7 breast)?
**A.** Its growth is 98.9%.

**Q.** What about the growth (HCT-116 colon) of the same molecule?
**A.** Its growth is 82.7%.

**Q.** What about the growth (HCC-2998 colon) of the same molecule?
**A.** The growth was 102%.

**Q.** And the growth (KM12 colon)?
**A.** Its growth is 96.3%.

**Q.** For `COc1ccc(Nc2nc3ccc(NC(=O)NC4CCCCC4)cc3[nH]c2=O)cc1`, which growth (RPMI-8226 leukemia) is on record?
**A.** The growth was 66.2%.

**Q.** What about the growth (OVCAR-8 ovarian) of the same molecule?
**A.** Its growth is 91.4%.

**Q.** What about the growth (OVCAR-5 ovarian) of the same molecule?
**A.** The growth was 104%.

**Q.** And the growth (OVCAR-4 ovarian)?
**A.** Its growth is 113%.

**Q.** And the growth (SK-OV-3 ovarian)?
**A.** The growth was 96.1%.

**Q.** What about the growth (IGROV1 ovarian) of the same molecule?
**A.** Its growth is 94.1%.

**Q.** What about the growth (OVCAR-3 ovarian) of the same molecule?
**A.** The growth was 112%.

**Q.** And the growth (HS 578T breast)?
**A.** Its growth is 69.6%.

**Q.** What about the growth (NCI/ADR-RES ovarian) of the same molecule?
**A.** The growth was 103%.

**Q.** And the growth (T-47D breast)?
**A.** Its growth is 92.8%.

**Q.** And the growth (BT-549 breast)?
**A.** Its growth is 87.7%.

**Q.** And the growth (MDA-MB-435 melanoma)?
**A.** The growth was 105%.

**Q.** And the growth (SW-620 colon)?
**A.** Its growth is 108%.

**Q.** And the growth (MCF7 breast)?
**A.** Its growth is 83%.

**Q.** And the growth (HCT-116 colon)?
**A.** Its growth is 102%.

**Q.** What about the growth (HCC-2998 colon) of the same molecule?
**A.** The growth was 104%.

**Q.** And the growth (KM12 colon)?
**A.** The growth was 87.1%.

**Q.** What does the source list for `CC(C)=CCc1cc(O)cc2c1OC(C=C(C)C)C1=C2C(=O)C2=C(C1=O)S(=O)(=O)CCN2` (stereo unspecified)?
**A.** growth (RPMI-8226 leukemia): 51.4%; growth (OVCAR-8 ovarian): 10.8%; growth (OVCAR-5 ovarian): 152%; growth (OVCAR-4 ovarian): 5.54% (active); growth (SK-OV-3 ovarian): 84.7%; growth (IGROV1 ovarian): -0.954% (active); growth (OVCAR-3 ovarian): 0.638% (active); growth (HS 578T breast): 70.3%; growth (NCI/ADR-RES ovarian): 91.7%; growth (T-47D breast): -0.36% (active); growth (BT-549 breast): 58.9%; growth (MDA-MB-435 melanoma): -68.3% (active); growth (SW-620 colon): 4.52% (active); growth (MCF7 breast): -50% (active); growth (HCT-116 colon): -8.73% (active); growth (HCC-2998 colon): 36.4%; growth (KM12 colon): 69.2%

**Q.** What does the source list for `O=C(Nc1ccc(CO)cc1)c1ccccc1Nc1ccnc(C(F)(F)F)c1`?
**A.** growth (RPMI-8226 leukemia): 89%; growth (OVCAR-8 ovarian): 98.3%; growth (OVCAR-5 ovarian): 104%; growth (OVCAR-4 ovarian): 98.2%; growth (SK-OV-3 ovarian): 101%; growth (IGROV1 ovarian): 101%; growth (OVCAR-3 ovarian): 110%; growth (HS 578T breast): 93.7%; growth (NCI/ADR-RES ovarian): 102%; growth (T-47D breast): 86.9%; growth (BT-549 breast): 104%; growth (MDA-MB-435 melanoma): 106%; growth (SW-620 colon): 105%; growth (MCF7 breast): 97.1%; growth (HCT-116 colon): 101%; growth (HCC-2998 colon): 106%; growth (KM12 colon): 99.4%
